Measured potencies and affinities stand elsewhere. Unmarked numbers belong to inactive results.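 How the source made its calls: active means compounds lowering cell ATP signal with a fitted half-effect dose at most twice the top valid dose; inconclusive means flat curve with 30 to 70% signal loss, or bad fit; inactive means wrong direction, flat within 30%, or weaker than limit.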
assay: HEK293 cell cytotoxicity, dose response, cytotoxicity control, cherry-picks, set 5 (AID 1053117); details: HEK293T viability, CellTiter-Glo ATP luminescence, 72 h; series mostly up to 26 µM; activity change, negative = cytotoxicity: at the top concentration;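 further: more negative means greater loss of ATP signal and more cytotoxicity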

SMILES | activity change, negative = cytotoxicity
COc1ccc([N+](=O)[O-])cc1NS(=O)(=O)c1ccc(C(=O)N2CCCC2)cc1 | -10.2%
Cc1ccccc1S(=O)(=O)N1CC[C@H]2[C@H](CO)Nc3ccc(-c4ccc(C#N)cc4)cc3[C@H]21 | -16.2%
OC(CNC1CCCc2ccccc21)COc1c(Cl)cccc1Cl (stereo not drawn) | -9.22%
COC(=O)C[C@@H]1CC[C@@H]2[C@@H](COc3ccc(NC(=O)Cc4cccs4)cc3C(=O)N2C)O1 | 7.75%
C[C@H](CO)N1C[C@H](C)[C@@H](CN(C)Cc2ccc(-c3ccccc3)cc2)Oc2ccc(NC(=O)C3CCCCC3)cc2C1=O | -16.4%
C[C@@H]1CN([C@@H](C)CO)C(=O)c2cc(-c3ccccc3)cnc2O[C@@H]1CN(C)C(=O)c1cccc(F)c1 | -7.36%
CN(C)C(=O)c1ccc(-c2ccc3c(c2)[C@H]2[C@H](CCN2C(=O)c2ccc(F)cc2)[C@@H](CO)N3C)cc1 | -39.6% [at 23.5 µM]
CS(=O)(=O)N1CCN(c2ccc(NC(=O)c3ccc([N+](=O)[O-])o3)cc2)CC1 | 0.414%
C[C@H]1CN([C@@H](C)CO)C(=O)c2cc(-c3ccccc3)cnc2O[C@H]1CN(C)Cc1ccccc1 | -18.7%
C[C@H]1CN([C@@H](C)CO)C(=O)c2cc(NC(=O)CCCN(C)C)ccc2O[C@@H]1CN(C)Cc1ccc(-c2ccccc2)cc1 | -15.9%
CN1c2ccc(-c3ccccc3)cc2[C@H]2[C@H](CCN2C(=O)CN2CCOCC2)[C@H]1CO | 0.716% [at 23.5 µM]
COc1ccccc1CC(=O)OC(C)C(=O)Nc1ccc(S(=O)(=O)N2CCCCC2)cc1 (stereo not drawn) | 1.81%
COCC(=O)Nc1ccc2c(c1)C(=O)N(C)[C@@H]1CC[C@H](CC(=O)NCc3ccccc3Cl)O[C@H]1CO2 | -9.44%
CCc1ccc(NC(=O)CSc2nnc(-c3ccco3)o2)cc1 | -13.1%
COc1cccc(-c2ccc3c(c2)[C@@H]2[C@@H](CCN2S(=O)(=O)c2cccc(OC)c2)[C@@H](CO)N3)c1 | -15.6%
C[C@@H]1CN([C@H](C)CO)C(=O)c2cc(NC(=O)C3CCCCC3)ccc2O[C@@H]1CN(C)Cc1ccc(-c2ccccc2)cc1 | -12.7%
COc1ccc(CCNC(=O)C2CCN(Cc3nc(-c4ccccc4F)oc3C)CC2)cc1OC | 3.94%

SMILES | activity change, negative = cytotoxicity
C[C@H](CO)N1C[C@H](C)[C@H](CN(C)Cc2ccccc2)Oc2ncc(-c3ccccc3)cc2C1=O | -17.3%
CC1(C)Cc2c(C#N)c(SCC(=O)c3ccccc3)nc(N3CCOCC3)c2CS1 | 3.32%
N#C[C@H]1[C@@H](c2ccccc2C2=CCCCC2)[C@H](CO)N1S(=O)(=O)c1ccccc1 | -7.13% [at 23.5 µM]
C[C@@H]1CN([C@H](C)CO)C(=O)c2cc(-c3ccccc3)cnc2O[C@@H]1CN(C)Cc1ccccc1 | -14.5%
C[C@@H]1CN([C@H](C)CO)C(=O)c2cccc(NC(=O)Nc3ccc(C(F)(F)F)cc3)c2O[C@H]1CN(C)C(=O)Nc1cccc2ccccc12 | -15%
COC(=O)C[C@H]1CC[C@@H]2[C@@H](COc3ccc(NC(=O)Cc4cccs4)cc3C(=O)N2C)O1 | -12.4%
N#C[C@@H]1[C@H](c2ccccc2C2=CCCCC2)[C@@H](CO)N1S(=O)(=O)c1ccccc1 | -10.8%
Fc1cnc(N2CCN(c3ccccc3)CC2)nc1N1CCN(c2ccccc2)CC1 | -16.1%
N#Cc1ccc(-c2ccc3c(c2)[C@@H]2[C@@H](CCN2S(=O)(=O)c2ccccc2F)[C@H](CO)N3)cc1 | -20.6%
O=C(Nc1ccccc1F)N1C[C@H]2[C@@H](c3ccccc31)[C@H](CO)N2C(=O)C1CC1 | -4.41%
COc1ncccc1C(=O)NC1CCCc2c1cnn2-c1ccc(C)c(C)c1 (stereo not drawn) | -12.4%
CC(C)(C)c1cc(Cl)c(O)c(NC(=S)NC(=O)c2cccnc2)c1 | -26.8%
COc1cccc(CNC(=O)CCc2nnc3ccc(NCCCN4CCCC4=O)nn23)c1 | -17.4%
CC1CN(C(=O)c2cc3c(=O)n4ccccc4nc3n2C)CC(C)O1 (stereo not drawn) | -20.5%
O=C(OCC(O)C(O)COC(=O)c1ccccc1)c1ccccc1 (stereo not drawn) | -13.8%
C[C@H]1CN([C@@H](C)CO)C(=O)c2cccc(NC(=O)Nc3ccc(C(F)(F)F)cc3)c2O[C@H]1CN(C)C(=O)Nc1cccc2ccccc12 | -18.4% [at 23.5 µM]
